Measured values: PubChem BioAssay (NCATS)
Records with an inconclusive call do not appear. A call without a number means that no potency is given here. Active and inactive are the calls of the source. The call rests on the fitted dose curve; in most records, active means well fitted inhibition curve with a large enough effect; inconclusive means small, poorly fitted or top-dose-only effect; inactive means flat fitted curve, though single readings scatter.

Test: qHTS for Inhibitors of Plasmodium falciparum (HB3) proliferation (AID 504318); further: nearly all actives have a fitted effect of over 60% in size
Details: P. falciparum HB3 in erythrocytes, SYBR Green DNA, 72 h; series mostly up to 7.21 µM
Description: Plasmodium falciparum is a virulent malarial parasite that kills 1-2 million people worldwide each year. Malaria not only inflicts tremendous suffering and morbidity on the human population, but has dramatically influenced the course of civilization with profound sociological and economic implications (Shah, S. 2010). Transmitted by mosquitoes, the sporozoite form of the parasite enters the blood stream to infect hepatocytes, where they become merozoites that infect red blood cells (erythrocytes). Within erythrocytes, merozoites begin a […] cycle of growth and division, after which the parasite is released to infect new red blood cells. Gametocytes, which form within erythrocytes as well, circulate in the bloodstream and are ingested by the mosquito, thereby completing the life cycle (see CDC website). To profile malarial lines for differential chemical responses and to identify inhibitors of malarial growth, an assay that measures P. falciparum growth and replication within erythrocytes was employed. This assay uses a DNA binding fluorescent dye (SYBR Green) to detect parasite DNA following cell lysis. Because mature erythrocytes lack DNA, only Plasmodium-derived DNA is detected. The P. falciparum line cp250, derived from a malarial isolate from Cambodia, (Mu, J., et al. 2010) was added to the panel of lines, Dd2, HB3, 7G8 and GB4 in this study. Laboratory of Assay Development and Screening Technology [ADST] and NIH Chemical Genomics Center [NCGC] Boston University, Chemistry Department, Center for Chemical Methodology and Library Development [CMLD-BU] NIH National Institute of Allergy and Infectious Diseases [NIAID]
ADST Assay Protocol Summary: The 1536-well SYBR Green viability assay was based on the method of Bennett et al (2004) and described previously in 1536-well format (Yuan J., et al. 2009). For screening 3 ul culture medium was dispensed into 1536 well black clear bottom plates (Aurora Biotechnologies) using a Multidrop Combi (Thermo Fisher Scientific Inc.), 23 nL compounds in DMSO were added by a pin transfer (Cleveland, P.H. and Koutz, P.J, 2005) using a pin tool-based delivery system (Kalypsys), and 5 ul of erythrocytes infected with P. falciparum one of five lines (cp250, Dd2, HB3, 7G8 or GB4, 0.3% parasitemia, 2.5% hematocrit final concentration) were added. The plates were incubated at 37C in a humidified incubator in 5% CO2 for 72 h, and 2 ul lysis buffer (20 mM Tris HCl, 10 mM EDTA, 0.16% saponin, 1.6% triton X, 10X SYBR Green I (supplied as 10,000X final concentration by Invitrogen) was added to each well. The plates were mixed for 25 sec with gentle shaking and incubated overnight at room temperature in the dark. The following morning, fluorescence intensity at 485(14) nm excitation and 535(25) nm emission wavelengths was measured on an EnVision (Perkin Elmer) plate reader. Plate reads were normalized relative to the control inhibitor (0.29 uM artemisinin) and vehicle (DMSO) wells present on each plate and then corrected by an algorithm using vehicle-only control plates at the beginning and end of the compound plate stack. References Shah, S. (2010). The Fever: how malaria has ruled humankind for 500,000 years. New York, Sarah Crichton Books. CDC web site, http://www.cdc.gov/malaria/about/biology/index.html Mu, J., Myers, R.A., Jiang, H., Liu, S., Ricklefs, S., Waisberg, M., Chotivanich, K., Wilairatana, P., Krudsood, S., White, N.J., et Plasmodium falciparum genome-wide scans for positive selection, recombination hot spots and resistance to antimalarial drugs Nature Genetics 2010, 42, pp 268-271 Bennett TN, Paguio, M., Gligorijevic, B., Seudieu, C., Kosar, A. D., Davidson, E., and Roepe, P. D. Novel, rapid, and inexpensive cell-based quantification of antimalarial drug efficacy Antimicrobial Agents Chemother. 2004, 48(5): pp 1807-10 Yuan J, Johnson RL, Huang RL, Wichterman J, Jiang HY, Hayton K, Fidock DA, Wellems TE, Inglese J, Austin CP, Su XZ. […]
Potency means the concentration at half of the fitted maximal effect.

SMILES	Potency
COCCN1C=C2C(=O)C(C)(OC(=O)CCC(=O)OC)C(=O)C=C2C=C1C1CC1 (stereo not given)	inactive
CCCCc1nc2c(c3c1C[C@H](C)OC3)CN(C(=O)NCCCC(=O)OCC)CC2	inactive
CC#CCN1c2ccccc2[C@]23C[C@@H](C(=O)OC)N(C(=O)c4ccco4)C2=NC(C(=O)OC)=C(C(=O)OC)[C@H]13	inactive
CC1(OC(=O)CCc2ccccc2)C(=O)C=C2C=C(c3ccc(C#N)cc3)N(c3ccccc3)C=C2C1=O (stereo not given)	inactive
CC(C)Nc1oc(-c2ccccc2)nc1C=Cc1ccccc1	1900 nM (active)
COC(=O)CC1c2ccccc2C=C(/C=C/c2ccc3c(c2)OCO3)N1C(=O)OC (stereo not given)	inactive
COC(=O)[C@@H]1[C@@H](C)N(CCc2cc(OC)c(OC)c(OC)c2)C(=O)N[C@H]1c1ccccc1	inactive
C=CCNC(=O)N1CCc2nc(COc3ccccc3)c3c(c2C1)CO[C@@H](C)C3	inactive
COC(=O)C1=C(C(=O)OC)[C@@H]2N(Cc3ccccc3)c3ccccc3[C@@]23C[C@@H](C(=O)OC)N(S(=O)(=O)c2ccc(C)cc2)C3=N1	1510 nM (active)
CCCCCCCc1cc2ccccc2c2c(C(=O)OC)c(-c3ccccc3)c(C(=O)OC)n12	inactive
COC(=O)[C@H]1[C@H](CCc2ccccc2)NC(=O)N(Cc2ccccc2)[C@@H]1C	inactive
CCCCC1=CC2=CC(=O)C(C)(OC(=O)CC)C(=O)C2=CN1CC(C)C (stereo not given)	inactive
COC(=O)CC=C[C@@H](C)[C@H](OC)c1cc(F)ccc1Br	inactive
CCN(CC)CCCN1C=C2C(=O)C(C)(OC(=O)CCc3ccccc3)C(=O)C=C2C=C1c1ccc(C#N)cc1 (stereo not given)	inactive
CCCCC1=CC2=CC(=O)C(C)(OC(=O)CC)C(=O)C2=CN1C1CCCC1 (stereo not given)	inactive
CCCCC1=CC2=CC(=O)C(C)(OC(=O)CC)C(=O)C2=CN1CCCCO (stereo not given)	inactive
COC(=O)CCCC1=CC2=CC(=O)C(C)(OC(=O)c3cccs3)C(=O)C2=CN1CC1CC1 (stereo not given)	inactive
COc1cccc([C@@H]2Oc3ccc(Br)cc3[C@H](O)[C@@H]2O)c1	inactive
CCCCc1nc2c(c3c1C[C@H](C)OC3)CN(C(=O)NCCc1c[nH]c3ccccc13)CC2	inactive
C=CC1=C2C=C(C3CC3)N(C3CC3)C=C2C(=O)C(C)(OC(=O)c2ccco2)C1=O (stereo not given)	inactive

SMILES	Potency
C=CCN1C=C2C(=O)C(C)(OC(=O)c3cnc4ccccc4n3)C(=O)C=C2C=C1/C=C/COC (stereo not given)	inactive
CCOC(=O)CN1C(=O)N[C@@H](c2cccc(C(F)(F)F)c2)C(C(C)=O)=C1C	inactive
COC(=O)CCC(=O)OC1(C)C(=O)C2=CN(CCCCO)C(c3ccc(OC)cc3)=CC2=C(Br)C1=O (stereo not given)	inactive
C[C@@H]1C[C@](C)(C(=O)c2ccc3ccccc3c2)C=C1c1ccc2ccccc2c1	inactive
CC(C)CN1C=C2C(=O)C(C)(OC(=O)CCc3ccccc3)C(=O)C=C2C=C1c1ccc(C#N)cc1 (stereo not given)	inactive
COCCN1C(=O)N[C@@H](c2cccc(F)c2)C(C(=O)OC)=C1C	inactive
COC(=O)CCC(=O)OC1(C)C(=O)C=C2C=C(C3CC3)N(C3CCCCC3)C=C2C1=O (stereo not given)	inactive
COc1ccc2c(c1)O[C@@H](c1cccc(C(F)(F)F)c1)[C@H](OC(=O)N[C@H]1CCCc3ccccc31)C2=O	inactive
C=CCN1C=C2C(=O)C(C)(OC(=O)c3cccs3)C(=O)C=C2C=C1CCCC(=O)OC (stereo not given)	inactive
CCOC(=O)CN1C(=O)N[C@@H](c2cccc(C(F)(F)F)c2)[C@@H](C(=O)OC)[C@H]1C	inactive
COC(=O)CCC(=O)OC1(C)C(=O)C=C2C=C(C3CC3)N(CC3CC3)C=C2C1=O (stereo not given)	inactive
COC/C=C/C1=CC2=CC(=O)C(C)(OC(=O)c3cnc4ccccc4n3)C(=O)C2=CN1Cc1ccco1 (stereo not given)	inactive
COC(=O)C[C@H]1c2ccccc2[C@H]2C(=C[C@@H](C)[C@H]3C(=O)N(O)C(=O)[C@H]32)N1C(=O)OC	inactive
O=C1C=CC2(OCCCO2)C(Br)=C1CO	inactive
CCCCC1=CC2=CC(=O)C(C)(OC(=O)CC)C(=O)C2=CN1c1ccccc1 (stereo not given)	inactive
COC(=O)N1C(C)=Cc2ccccc2C1C/C(C)=C/C(C)=O (stereo not given)	inactive
CCCCS(=O)(=O)N1CCc2nc(COc3ccccc3)c3c(c2C1)CO[C@@H](C)C3	inactive
COC(=O)C1=C(C(=O)OC)[C@@H]2N(Cc3ccccc3)c3ccccc3[C@@]23C[C@@H](C(=O)OC)N(C(=O)COCc2ccccc2)C3=N1	inactive
CCCCC1=CC2=CC(=O)C(C)(OC(=O)CC)C(=O)C2=CN1CCc1c[nH]c2ccccc12 (stereo not given)	inactive
CCCCC1=CC2=CC(=O)C(C)(OC(=O)CC)C(=O)C2=CN1Cc1ccc2c(c1)OCO2 (stereo not given)	inactive
